Measured values taken from the supplement of paper PMC9135407.
Where “and” joins values, the source holds several entries; their conditions need not be identical. Identical values can stand only once. Counter-ions that a name gives are not always drawn. In all, about 5,800 compounds went through this assay and about 620 (11%) showed activity. The sample as a whole holds a higher share of actives than the screen did. A number with no mark means an inactive call.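 How the source made its calls: active = score above a cut-off or among the top three wells of a plate; in these data no inactive exceeds 0.85.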

System: primary human hepatic stellate cells (donor 1)
Experiment: scaled lipid accumulation score (0 = DMSO-like, 1 = nortriptyline-like); higher = stronger HSC inactivation (lipid re-accumulation), active = hit call of the paper
Conditions: 48 h
[1] = library stock concentration: 10 mM
[2] = library stock concentration: 80 uM
[3] = library stock concentration: 400 uM
[4] = library stock concentration: 2 mM
[5] = library stock concentration: 1 mM
[6] = library stock concentration: 3.33 mM

## [Cl-].[Li+] [Lithium Chloride]
[1]
  scaled lipid accumulation score: ≤ -0.07

## COC(=O)C1=C(C)NC(C)=C(C(=O)OC)C1c1cccc(NC(=O)NCCCN2CCC(c3cccc(OC)c3)CC2)c1
[1]
  scaled lipid accumulation score: 0.68

## CC1CCN(c2cc(N3CCN(C)CC3)ccc2NC(=O)c2cc(C#N)c[nH]2)CC1 [listing 1 of 2 here]
[2]
  scaled lipid accumulation score: 0.044
[3]
  scaled lipid accumulation score: ≤ -0.016
[4]
  scaled lipid accumulation score: ≤ -0.016

## CC1CCN(c2cc(N3CCN(C)CC3)ccc2NC(=O)c2cc(C#N)c[nH]2)CC1 [listing 2 of 2 here]
[1]
  scaled lipid accumulation score: 1.32 (active)

## COc1cc(N2CCN(C)CC2)ccc1Nc1nc(N)c(C(=O)c2c(Cl)cccc2Cl)s1
[2]
  scaled lipid accumulation score: 0.02
[3]
  scaled lipid accumulation score: ≤ -0.009
[4]
  scaled lipid accumulation score: 0.155
[1]
  scaled lipid accumulation score: 0.8

## CCCC/C=C/C=C/C=C/CCCCCCCC(=O)OC [9(Z),11(E),13(E)-Octadecatrienoic Acid methyl ester]
[5]
  scaled lipid accumulation score: ≤ 0

## CC(=O)c1cc2c(cc1O)OC(C)(C)C=C2 [Eupatoriochromene]
[1]
  scaled lipid accumulation score: 0.066

## Nc1ncnc2c1c(-c1cccc(OCc3ccccc3)c1)cn2C1CC(CN2CCCC2)C1 (configuration not stated)
[1]
  scaled lipid accumulation score: 0.36

## Nc1ncnc2c1c(-c1cccc(OCc3ccccc3)c1)cn2[C@H]1C[C@@H](CN2CCC2)C1
[6]
  scaled lipid accumulation score: 0.894 (active)
[1]
  scaled lipid accumulation score: 1.01 (active)

## Nc1ncnc2c1c(-c1cccc(OCc3ccccc3)c1)cn2[C@H]1C[C@H](CN2CCCC2)C1
[6]
  scaled lipid accumulation score: 1.09 (active)

## Nc1ncnc2c1c(-c1cccc(OCc3ccccc3)c1)cn2C1CC(CN2CCC2)C1 (configuration not stated)
[2]
  scaled lipid accumulation score: 0.167
[3]
  scaled lipid accumulation score: 0.351
[4]
  scaled lipid accumulation score: 0.67
[1]
  scaled lipid accumulation score: 0.657

## Nc1ncnc2c1c(-c1ccc(Oc3ccccc3)cc1)cn2C1CCCC1
[1]
  scaled lipid accumulation score: ≤ -0.07

## C=CC(=O)N1CCC[C@@H](n2nc(-c3ccc(Oc4ccccc4)cc3)c3c(N)ncnc32)C1
[2]
  scaled lipid accumulation score: ≤ -0.009
[3]
  scaled lipid accumulation score: 0.313
[4]
  scaled lipid accumulation score: 0.033
[6]
  scaled lipid accumulation score: ≤ 0
[1]
  scaled lipid accumulation score: ≤ 0 and 0.22

## COc1cc(O)c2c(c1)/C=C/C[C@H](O)[C@H](O)C(=O)/C=C\C[C@H](C)OC2=O [5z-7-oxozeaenol]
[2]
  scaled lipid accumulation score: ≤ -0.016
[3]
  scaled lipid accumulation score: ≤ -0.016
[4]
  scaled lipid accumulation score: ≤ -0.016
[1]
  scaled lipid accumulation score: 0.613

## CN1C(CCl)Nc2cc(Cl)c(S(N)(=O)=O)cc2S1(=O)=O (configuration not stated) [Methyclothiazide]
[6]
  scaled lipid accumulation score: ≤ 0
[1]
  scaled lipid accumulation score: ≤ -0.001

## CN1C(CCl)Nc2cc(Cl)c(S(N)(=O)=O)cc2S1(=O)=O (configuration not stated)
[1]
  scaled lipid accumulation score: 0.013

## COC(=O)CCC[C@H](O)[C@H](O)CO [5(S),6(R)-7-trihydroxymethyl Heptanoate]
[5]
  scaled lipid accumulation score: ≤ 0

## NC[C@@H]1CC[C@@H](N)[C@@H](O[C@H]2[C@H](O)[C@@H](O[C@H]3O[C@H](CO)[C@@H](O)[C@H](N)[C@H]3O)[C@H](N)C[C@@H]2N)O1 [Dibekacin]
[1]
  scaled lipid accumulation score: 0.108

## CC(CCc1ccccc1)NCC(O)c1ccc(O)c(C(N)=O)c1 (configuration not stated)
[1]
  scaled lipid accumulation score: 0.089

## CC(C)(C)NC[C@H](O)c1ccc(O)c(CO)c1
[1]
  scaled lipid accumulation score: ≤ 0

## CC(CCc1ccccc1)NCC(O)c1ccc(O)c(C(N)=O)c1 (configuration not stated) [Labetalol hydrochloride]
  scaled lipid accumulation score: 0.321
[1]
  scaled lipid accumulation score: 0.546 and 0.164

## CC(C)(C)NCC(O)c1ccc(O)c(CO)c1 (configuration not stated)
[1]
  scaled lipid accumulation score: 0.076

## CC(C)(C)NCC(O)c1ccc(O)c(CO)c1 (configuration not stated) [Salbutamol]
  scaled lipid accumulation score: ≤ 0

## OCc1cc(C(O)CNCCCCCCOCCCCc2ccccc2)ccc1O (configuration not stated) [Salmeterol] [listing 1 of 2 here]
  scaled lipid accumulation score: 0.275
Library stock concentration: 4.8 mM
  scaled lipid accumulation score: 0.553
[1]
  scaled lipid accumulation score: 0.62

## CC(C)(C)NCC(O)c1ccc(O)c(CO)c1 (configuration not stated) [Albuterol hemisulfate]
[1]
  scaled lipid accumulation score: ≤ 0

## CC(CCc1ccccc1)NCC(O)c1ccc(O)c(C(N)=O)c1 (configuration not stated) [Labetalol HCl]
[6]
  scaled lipid accumulation score: ≤ 0
[1]
  scaled lipid accumulation score: 0.464

## O=C(O)c1ccc2ccccc2c1O.OCc1cc(C(O)CNCCCCCCOCCCCc2ccccc2)ccc1O (configuration not stated) [Salmeterol xinafoate]
[1]
  scaled lipid accumulation score: 0.978 (active)

## OCc1cc(C(O)CNCCCCCCOCCCCc2ccccc2)ccc1O (configuration not stated) [Salmeterol] [listing 2 of 2 here]
[1]
  scaled lipid accumulation score: 1.08 (active)

## O=C(CCCC[C@@H]1SC[C@@H]2NC(=O)N[C@@H]21)NCCCC[C@H](NC(=O)CCN1C(=O)C=CC1=O)C(=O)O [3-(N-Maleimidopropionyl)-biocytin]
[5]
  scaled lipid accumulation score: ≤ 0

## Cc1c(C(=O)Nc2ccc(N3CCC(N4CCOCC4)CC3)c(C#N)c2)cnn1-c1ccc(Cl)cc1
[6]
  scaled lipid accumulation score: 0.756
[1]
  scaled lipid accumulation score: 0.699
